Source: PubChem (National Center for Advancing Translational Sciences (NCATS))
Only some compounds are listed: those with a hit (about 0.82% of all), similar ones and a draw of the others.
GPT2 inh = blocks human glutamate pyruvate transaminase 2. actives 0.25% (n = 100,000). Potency, µM (top dose mostly 57.7 µM), for inactives: at the highest dose activity change, negative = inhibition, hits mostly inhibitors. Q8TD30. Recombinant GPT2, coupled pyruvate oxidase/HRP Amplex Red fluorescence. AID 1671188; also: potency is read from the fitted curve at half-maximal effect; nearly all actives have a fitted effect of over 60% in size
Target sequence (Q8TD30 whole entry, looked up): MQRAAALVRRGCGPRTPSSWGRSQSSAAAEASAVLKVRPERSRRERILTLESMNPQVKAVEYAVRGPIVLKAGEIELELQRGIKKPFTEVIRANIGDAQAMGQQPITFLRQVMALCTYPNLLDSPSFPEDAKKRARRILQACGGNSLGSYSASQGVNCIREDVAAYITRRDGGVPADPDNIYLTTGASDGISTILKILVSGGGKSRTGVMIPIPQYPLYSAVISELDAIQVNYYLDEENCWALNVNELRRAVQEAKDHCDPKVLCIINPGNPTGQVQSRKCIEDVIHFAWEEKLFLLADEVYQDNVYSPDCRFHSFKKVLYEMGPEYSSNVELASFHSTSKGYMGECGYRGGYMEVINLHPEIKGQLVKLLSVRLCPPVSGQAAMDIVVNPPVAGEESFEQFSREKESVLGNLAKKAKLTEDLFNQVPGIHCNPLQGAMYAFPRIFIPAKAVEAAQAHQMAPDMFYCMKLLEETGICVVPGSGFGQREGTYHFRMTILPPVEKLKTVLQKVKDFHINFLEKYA
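Fluorescence read-out: pyruvate from GPT2 turnover coupled to pyruvate oxidase, HRP and Amplex Red (0.2mM ThPP, 0.2U/mL PO and HRP, 50uM Amplex final). Substrates 250uM a-KG, 2mM L-alanine; enzyme 10ng/uL; 30 min RT.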
IP6K1 inh = inhibitors of human IP6K1. actives 0.81% (n = 140,000). IP6K1 kinase, ADP-Glo luminescence, 2 h; active compounds read low. AID 1645851. Q92551. activity change, % (series mostly up to about 58 µM); in the data active = activity change below about -25%
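ADP-Glo luminescence measures ADP made by human IP6K1 during a 2 h RT reaction with ATP/IP6 (mix at 1.3 mM/130 uM); top library doses 57.5 and 19.1 uM final.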
IP6K1 inh cnf = human IP6K1 inhibition, confirmatory | actives 13% (n = 1,200) | Potency, µM (series often up to 49 µM), for inactives: at the highest dose activity change, negative = inhibition, hits mostly inhibitors | recombinant IP6K1 kinase, ADP-Glo luminescence, 2 h | shares compounds with IP6K1 inh; also: potency is read from the fitted curve at half-maximal effect; nearly all actives have a fitted effect of over 65% in size
The depositor's hits bear a star; i = inactive; ? = inconclusive; . = no result shown; [ ] = remark or other dose. Unless noted, calls follow the shape of the dose curve; as a rule, active = well fitted curve in the direction sought with a large enough effect; inconclusive = small, poorly fitted or top-dose-only effect, or another doubt; inactive = no such curve, though single readings can be large; an effect the other way counts as inactive or inconclusive. % is scaled to controls: 0 for no effect and ±100 for the full control effect.

SMILES | GPT2 inh | IP6K1 inh | others
CCC(=O)OCCCNc1nc(-c2ccc(Cl)cc2)nc2ccccc12 | . | -25.3* | IP6K1 inh cnf=?
COc1ccccc1NC(=O)c1cc(S(=O)(=O)N2CCN(c3ccccc3Cl)CC2)ccc1F | . | -11.1
COc1cccc(CN2CCCC(c3nc(C(C)C)no3)CCNC(=O)CC2)c1 (configuration not stated) | i | 16.1
COc1ccc2c(c1)C=C(CN1CCC(CO)(Cc3ccccc3Cl)CC1)CO2 | -22.4% | 14.0
COCc1cc(C)nc2sc3c(c12)NC(c1ccccc1C(=O)O)N(c1ccc(OC)cc1)C3=O (configuration not stated) | . | -30.7* | IP6K1 inh cnf=-1.9%
COCc1noc([C@@H]2CN(C(=O)CCc3c[nH]c4ccccc34)C[C@H]2C(N)=O)n1 | i | 2.0
O=C(NCC1CCN(c2cc(-c3ccccc3)[nH]n2)CC1)c1ccc2nc[nH]c2c1 | -28.8% | 9.3
COc1cc(NC(=O)Cn2c(-c3ccccc3)nc(C)c(CCO)c2=O)cc(OC)c1 | 0.5% | -5.7
CCn1c(=O)c2cc(C(=O)N(CC(C)C)CC(C)C)sc2c2ccccc21 | . | -26.1* | IP6K1 inh cnf=-8.0%
CCCNC(=O)N1C[C@@H](Oc2cccnc2)C[C@@H]1C(=O)N1CCOCC1 | -16.5% | 10.3
NC[C@@H]1O[C@H](c2ccccc2)Cc2c1ccc(O)c2O | 20µM* | .
O=[S+]([O-])(NC1CCCN(c2ccnc3ccnn23)C1)c1ccccc1 (configuration not stated) | i | 7.6
Cc1ccc(/C=C/c2nc3ccccc3[nH]2)cc1 | . | -41.1* | IP6K1 inh cnf=10.3µM*
c1ccc(CN2CCNc3cc(-c4ccncc4)ncc3C2)cc1 | ? | -14.7
Oc1ccc(NCc2ccc(OCc3ccccc3Cl)cc2)cc1 | . | -27.7* | IP6K1 inh cnf=?
CC(=O)Nc1ccc(NC(=O)c2c(-c3ccccc3)noc2C)cc1 | . | 13.2
CN(C)C1CCCN(C(=O)c2ccc(CN3CCCC3)o2)CC1 (configuration not stated) | i | 13.0
CCOC(=O)C1CCCN(C(=O)c2cn3cc(-c4ccc(C)cc4)sc3n2)C1 (configuration not stated) | i | 16.8
COc1ccccc1CNC(=O)c1ccc2c(c1)nc(C)n2-c1cccc(C)c1 | . | -25.6* | IP6K1 inh cnf=-15.2%
Nc1ccc(C(=O)O)c(O)c1 | -5.1% | -74.0* | IP6K1 inh cnf=13.7%
COc1cc(Cl)c(C)cc1NC(=O)Cn1c(C)cc2nc3n(c(=O)c21)CCCCC3 | -10.5% | 20.2
O=C(Nc1ccc(S(=O)(=O)N(Cc2ccccc2)c2ccccc2)cc1)c1ccccc1F | . | 21.0
CC(C)CN(CC(C)C)c1nc(-c2ccc(Cl)cc2)nc2ccccc12 | . | -0.6
CC(C)(C)NC(=O)N1C[C@@H](Oc2ccccc2)C[C@H]1C(=O)N1CCOCC1 | i | 3.8
CC(=O)c1cccc(NC(=O)CN2C(=O)NC3(CCCCC3)C2=O)c1 | 1.8% | -3.2
SMILES | GPT2 inh | IP6K1 inh | others
COC1CCC12CCN(C(=O)C1CC1)CC2 (configuration not stated) | i | -12.5
Cc1ccc(/C=C/c2nc3ccccc3n2S(=O)(=O)c2cccc(Cl)c2)cc1 | . | -51.3*
COc1ccccc1CN1C[C@@H]2C(=O)N(CCCN3CCCC3=O)C(=O)[C@@H]2C1 | i | 6.5
CCOC(=O)c1ccc(NC(=O)CSc2nccn2-c2cc(C)cc(C)c2)cc1 | . | -27.4* | IP6K1 inh cnf=?
COc1ccc(C(=O)N2CCc3nc(-c4ccccc4)nc(-c4ccc(Cl)cc4)c3C2)cc1 | -1.7% | -15.1
CCOc1ccc(Cn2c(CNS(=O)(=O)c3cccc(Cl)c3)nc3cccnc32)cc1 | . | -5.5
Cc1ccc(CN2CCOC[C@H](Oc3ccc(C(F)(F)F)cc3)C2)cc1 | -12.4%[88.5 µM] | -3.4
C#CCn1c(/C=C/c2ccc(Cl)cc2)nc2ccccc21 | . | -19.7
Cc1cnc(CC2CCCN(C(=O)Cc3ccccc3)C2)n1C(C)C (configuration not stated) | -2.1% | 12.5
CCN(CC)CCNC(=O)c1c(C)[nH]c(/C=C2\C(=O)Nc3ccc(F)cc32)c1C | i | 18.3
Clc1ccc(-c2cc3c(cn2)CN(Cc2ccncc2)CCN3)cc1 | -27.5%[88.5 µM] | -26.9* | IP6K1 inh cnf=-0.9%
COc1cccc2c1C(=O)c1c(O)c3c(c(O)c1C2=O)C[C@@](O)(C(=O)CO)C[C@@H]3O[C@H]1C[C@H](N)[C@H](OC2CCCCO2)[C@H](C)O1 (some centres not stated) | 3.06µM* | .
COc1cc(=O)n2c(c1C(=O)NC1CCCCCC1)CCCC2 | -11.2% | -7.0
Cc1cccc(C2CN(C)CCc3c2cc(O)c(O)c3Cl)c1 (configuration not stated) | 7.08µM* | .
CC(=O)Nc1ccc(-n2c(CCC(=O)O)ccc2-c2ccc(Br)cc2)cc1 | . | -41.2* | IP6K1 inh cnf=-8.4%
OC1CC(c2cc(NCCOCc3ccc(Cl)cc3)ncn2)C1 (configuration not stated) | -0.7% | 7.1
CC(C)CCN1CC2(CCCN(S(=O)(=O)N3CCOCC3)C2)CCC1=O (configuration not stated) | 0.4%[11.5 µM] | -33.4* | IP6K1 inh cnf=-11.2%
O=C(Nc1cccc(-c2ccc(N3CCOCC3)nn2)c1)Nc1cc(F)ccc1F | -2.4% | -13.3
COc1ccc(-c2nc(C)nc3c2CCN(C(=O)c2ccc(C(F)(F)F)cc2)CC3)cc1 | ? | 14.3
COc1ccc(Nc2cc3c(cn2)CN(Cc2ccncc2)CCN3)cn1 | 5.0%[88.5 µM] | -8.8
Cc1cccc(OCCCCn2c(C3CC(=O)N(c4ccc(C)cc4C)C3)nc3ccccc32)c1 (configuration not stated) | . | -39.2* | IP6K1 inh cnf=-18.5%
COc1cccc(CC(=O)N2CCC3(CC2)CC(OCC2CC2)CCO3)c1 (configuration not stated) | -9.0% | -9.4
Cc1[nH]c(/C=C2\C(=O)Nc3ccc(F)cc32)c(C)c1C(=O)NCCN1CCCC1 | i | -5.4 | IP6K1 inh cnf=1.9%[18.9 µM]
NC[C@@H]1O[C@H](C23CC4CC(CC(C4)C2)C3)Cc2c1ccc(O)c2O | -17.1% | .
COc1cccc2c1NC(=O)CC2C(=O)N1CCc2c(nc[nH]c2=O)C1 (configuration not stated) | i | 20.1
SMILES | GPT2 inh | IP6K1 inh | others
O=C(Nc1cccc(-c2ccc(N3CCOCC3)nn2)c1)Nc1ccccc1F | i | -32.1* | IP6K1 inh cnf=?
O=C(c1cc(C2CC2)no1)N1C[C@@H](CN2CCCCC2)[C@@H](CO)C1 | i | 19.7
O=C(Nc1ccc(S(=O)(=O)N(Cc2ccccc2)c2ccccc2)cc1)c1ccc(F)cc1 | . | -27.7*
COc1cccc(CC(=O)N2CCC(N3CC(OCC4CC4)C34CCOCC4)CC2)c1 (configuration not stated) | i | 9.9
O=C(NC1CCCCC1)C1CCN(C(=O)N2CC3CC(C2)[C@H]2CCCC(=O)N2C3)CC1 (some centres not stated) | -0.3% | -0.2
Cc1c(Cl)cccc1NC(=O)CSc1nc(=O)[nH]c2c1CCCC2 | . | -26.9* | IP6K1 inh cnf=-16.0%
CN(C)C(=O)C1CN(C(=O)Nc2cc(F)cc(F)c2)CC12CCOCC2 (configuration not stated) | i | 2.8
CC(C)c1noc([C@@H]2C[C@H]3C(=O)NCCCCCCN(C(=O)COc4ccc(F)cc4)[C@H]3C2)n1 | 3.8% | 6.0
O=C(Cc1cccs1)NCc1nnc2ccc(-c3ccccc3)nn12 | i | 31.9
